hcDAF12 agonist = activates DAF-12 receptor from parasite H. contortus. AID 652067. activation, % at 6.8 µM. HEK293 hcDAF-12 lit1-tk-luc reporter, luminescence; 0% DMSO, 100% Δ7-dafachronic acid. 370,000 compounds, 1.4% hits;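 active means activation above the mean of all tested compounds plus 3 SD, cut at about 5.5% in these data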;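 further: 100% = response to 3 µM Δ7-dafachronic acid high control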
hgDAF-12 ag = agonists of H. glycines DAF-12 nuclear receptor. HEK293 GAL4-hgDAF12 UAS-luciferase reporter, agonist luminescence; normalized to butyrate control. activation, % at 6.8 µM. 370,000 compounds, 1.8% hits. AID 687014;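 active means activation above a cutoff set at the mean of all screened compounds plus 3 SD, cut at about 10% in these data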;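 further: 0% = DMSO wells and 100% = sodium butyrate wells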
DAX1 inh-1 = blocks DAX1 repression of SF-1 activated StAR promoter | HEK293T StAR-luciferase reporter, SF-1/DAX-1 repression relief | AID 652010 | inhibition, % at 6.8 µM | 370,000 compounds, 1.1% hits;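 active means inhibition above the mean over all tested compounds plus 3 SD, cut at about 3.6% in these data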;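 further: 0% = DAX-1 cells with DMSO and 100% = cells lacking DAX-1 with DMSO; higher inhibition means more luminescence from relief of DAX-1 repression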
DAX1 inh-2 = inhibits human nuclear receptor DAX1; inhibition, % at 6.75 µM; HEK293 Gal4-DAX1 luciferase reporter, luminescence; AID 504766; 340,000 compounds, 0.99% hits;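 active means inhibition above the mean over all tested compounds plus 3 SD, cut at about 4.2% in these data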;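 further: 0% = DAX1-transfected cells with DMSO and 100% = empty-vector control cells with DMSO; inhibition shows as a rise in luminescence from relieved DAX1 repression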
Target sequence (P51843 207-470 limits assumed): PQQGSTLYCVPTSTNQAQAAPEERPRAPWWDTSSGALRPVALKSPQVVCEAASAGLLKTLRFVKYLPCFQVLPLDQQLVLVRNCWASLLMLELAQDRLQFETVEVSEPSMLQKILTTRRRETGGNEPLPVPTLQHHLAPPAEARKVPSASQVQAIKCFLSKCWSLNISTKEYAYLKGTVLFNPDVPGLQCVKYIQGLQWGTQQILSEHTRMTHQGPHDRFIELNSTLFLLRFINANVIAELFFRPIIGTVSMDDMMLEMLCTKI
SMARCA2 act = activators of SMARCA2 function | activation, % at 9.1 µM | MG213 cells, MMTV-luciferase reporter, dexamethasone, overnight | 370,000 compounds, 1% hits; in the data active means activation above about 7.8%;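 further: 0% = vehicle wells and 100% = reference activator wells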
ssDAF-12 act = activates DAF-12 receptor from parasite S. stercoralis; HEK293 ssDAF-12/GRIP1 lit1-tk-luc reporter, luminescence; % of 3 µM dafachronic acid response; activation, % at 6.8 µM; 370,000 compounds, 1% hits; AID 652126;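 active means activation above the mean over all tested compounds plus 3 SD, cut at about 0.9% in these data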;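 further: 0% = DMSO-only wells and 100% = 3 µM delta7-dafachronic acid wells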
* marks the source's active call; other numbers are inactive results. This is a sample that favours compounds with a hit; in the whole collection about 4.8% have one here.

`O=S(=O)(NCc1ccc2c(c1)OCO2)c1ccc(F)c(F)c1` gave hcDAF12 agonist -2.4, hgDAF-12 ag 0.2, DAX1 inh-1 0.1, DAX1 inh-2 2.9, SMARCA2 act -1.3 and ssDAF-12 act -0.9.
For CCOC(=O)C1=CCN(S(=O)(=O)c2ccc(Br)cc2)C1c1ccc(Br)cc1 (stereo not drawn) the results were hcDAF12 agonist 0.6, hgDAF-12 ag 0.1, DAX1 inh-1 -1.4, SMARCA2 act -5.0 and ssDAF-12 act -1.4.
`CCCN1CCS(=O)(=O)N(Cc2cn(Cc3ccc(Cl)cc3)nn2)C(C(=O)OC)C1` (stereo not drawn) gave hcDAF12 agonist 3.3, hgDAF-12 ag -0.1, DAX1 inh-1 -0.9, SMARCA2 act -3.9 and ssDAF-12 act -1.3.
CO[C@H]([C@H](C)/C=C/N(C)C=O)[C@@H](C)C(=O)CC[C@H](C)[C@H](O)[C@H](C)[C@H]1OC(=O)/C=C/C(C)=C/C[C@H](O)C[C@@H]2C=CC[C@@H](C[C@H](OC)[C@@]3(CO3)[C@@H](OC)C[C@@H](OC)[C@@H]1C)O2 was read as hcDAF12 agonist -3.3, hgDAF-12 ag -11.0 and ssDAF-12 act -1.6.
CCCOc1cccc(C(=O)Nc2ccc(Br)cc2F)c1 was read as hcDAF12 agonist 3.9, hgDAF-12 ag 10.6*, DAX1 inh-1 1.8, DAX1 inh-2 2.9, SMARCA2 act 12.6* and ssDAF-12 act -1.3.
Screening COc1cc(NC(=O)COc2ccc(-n3cnnn3)cc2)c(OC)cc1Cl returned hcDAF12 agonist -0.2, hgDAF-12 ag 0.0, DAX1 inh-1 0.6, DAX1 inh-2 0.1, SMARCA2 act 3.2 and ssDAF-12 act -1.6.
`COc1ccccc1CN1Cc2ccccc2Oc2ccccc2S1(=O)=O` gave hcDAF12 agonist -1.4, hgDAF-12 ag -1.0, DAX1 inh-1 -0.5, SMARCA2 act -0.8 and ssDAF-12 act -1.2.
For CCOC(=O)Cc1nn(Cc2ccccc2)c(=O)c2ccccc12 the results were hcDAF12 agonist -2.0, hgDAF-12 ag -1.6, DAX1 inh-1 0.2, DAX1 inh-2 -0.7, SMARCA2 act 4.6 and ssDAF-12 act -1.6.
For CSCCCNc1nc(C)nc2c1nnn2Cc1ccccc1 the results were hcDAF12 agonist -0.5, hgDAF-12 ag -0.2, DAX1 inh-1 -0.6, SMARCA2 act 1.1 and ssDAF-12 act -1.7.
`O=C(COC(=O)c1c(F)cccc1Cl)NC1CCCCC1` gave hcDAF12 agonist 2.4, hgDAF-12 ag 6.0, DAX1 inh-1 2.5, DAX1 inh-2 0.6, SMARCA2 act 3.3 and ssDAF-12 act 1.0*.
Screening COC(=O)C(Cc1c[nH]c2ccccc12)NC(=O)c1ccccc1Br (stereo not drawn) returned hcDAF12 agonist 2.8, hgDAF-12 ag 3.0, DAX1 inh-1 0.1, DAX1 inh-2 0.9, SMARCA2 act 0.3 and ssDAF-12 act 1.1*.
`Cc1ccc2nc(-c3ccc(NS(=O)(=O)c4ccc(F)c(F)c4)cc3)sc2c1` gave hcDAF12 agonist 6.4*, hgDAF-12 ag 17.1*, DAX1 inh-1 5.8*, DAX1 inh-2 1.5, SMARCA2 act 4.3 and ssDAF-12 act 0.9.
`CSCc1ccc(C(=O)NCc2ccc(C)cc2)cc1` gave hcDAF12 agonist 3.9, hgDAF-12 ag -1.7, DAX1 inh-1 0.9, DAX1 inh-2 -0.7, SMARCA2 act -0.1 and ssDAF-12 act -0.9.
C#CCN1C(=O)S/C(=C/C=C/c2ccc(N(C)C)cc2)C1=O was read as hcDAF12 agonist 4.3, hgDAF-12 ag 12.7*, DAX1 inh-1 2.0, DAX1 inh-2 2.8, SMARCA2 act 4.0 and ssDAF-12 act -0.1.
`OC(CNCc1ccc(-c2ccccc2)cc1)c1ccccc1` (stereo not drawn) gave hcDAF12 agonist -2.5, hgDAF-12 ag -2.9, DAX1 inh-1 0.3, DAX1 inh-2 -1.6, SMARCA2 act -0.8 and ssDAF-12 act -1.4.
Cc1cccc(CCNC(=O)c2cc(S(=O)(=O)N3CCOCC3)cn2C)c1 was read as hcDAF12 agonist 2.8, hgDAF-12 ag -0.5, DAX1 inh-1 0.2, DAX1 inh-2 -0.4, SMARCA2 act -1.8 and ssDAF-12 act -0.1.
For COC(=O)[C@]12C[C@H](CC(=O)NCc3cccc(C(F)(F)F)c3)C(=O)N(Cc3ccccc3)C1=C[C@H](COCc1ccccc1)O[C@@H]2C the results were hcDAF12 agonist -2.0, hgDAF-12 ag 4.8, DAX1 inh-1 -0.8, SMARCA2 act -2.8 and ssDAF-12 act -1.1.
`CC(C)n1cc(/C=N/Nc2ccc(Cl)c(C(=O)O)c2)c2ccccc21` gave DAX1 inh-2 4.5*.
For c1ccc(Cn2c(SCC3CCCCC3)nnc2-c2cccnc2)cc1 the results were hcDAF12 agonist -0.3, hgDAF-12 ag -1.4, DAX1 inh-1 -0.2, SMARCA2 act -5.6 and ssDAF-12 act -1.9.
Cc1c(C(=O)OCC(=O)NC(C)c2ccccc2)oc2ccccc12 (stereo not drawn) was read as hcDAF12 agonist 5.7*, hgDAF-12 ag 1.4, DAX1 inh-1 1.7, DAX1 inh-2 0.8, SMARCA2 act -0.8 and ssDAF-12 act 0.6.
Screening O=C1COc2ccc(OCc3ccc(F)cc3)cc21 returned hcDAF12 agonist 4.9, hgDAF-12 ag 12.2*, DAX1 inh-1 1.3, DAX1 inh-2 1.1, SMARCA2 act 4.8 and ssDAF-12 act 0.5.
COc1ccc(/C=N/NC(=O)c2cccs2)c2ccccc12 was read as hcDAF12 agonist 2.8, hgDAF-12 ag 10.6*, DAX1 inh-1 1.3, DAX1 inh-2 3.6, SMARCA2 act 3.9 and ssDAF-12 act -0.5.
Screening CCc1ccc(C(=O)CN2C(=O)NC3(CCCCCC3)C2=O)cc1 returned hcDAF12 agonist 1.1, hgDAF-12 ag 5.4, DAX1 inh-1 4.5*, DAX1 inh-2 1.1, SMARCA2 act 7.9* and ssDAF-12 act -0.8.
COc1ccccc1NC(=O)N(C)C[C@@H]1OCc2cn(nn2)CCCC(=O)N([C@@H](C)CO)C[C@H]1C was read as hcDAF12 agonist 2.1, hgDAF-12 ag -1.1, DAX1 inh-1 1.3, DAX1 inh-2 -0.2, SMARCA2 act 4.2 and ssDAF-12 act 0.9*.
`COc1cccc(/C=C2\CC3(OC(=O)c4ccccc4)CCCN2C3)c1` (stereo not drawn) gave hcDAF12 agonist 1.5, hgDAF-12 ag -1.6, DAX1 inh-1 -0.2, SMARCA2 act -0.5 and ssDAF-12 act -0.8.
O=C(Nc1ccc(Cl)c(Cl)c1)C1CCN(c2nnc(-n3cccc3)s2)CC1 was read as hcDAF12 agonist -0.2, hgDAF-12 ag 3.4, DAX1 inh-1 0.2, SMARCA2 act -2.5 and ssDAF-12 act -1.9.
NS(=O)(=O)c1ccc(Nc2nc3ccccc3nc2NS(=O)(=O)c2cccc([N+](=O)[O-])c2)cc1 was read as hcDAF12 agonist -0.8, hgDAF-12 ag 1.1, DAX1 inh-1 0.4, DAX1 inh-2 5.0*, SMARCA2 act -0.5 and ssDAF-12 act -1.1.
Cc1cc(C)c2sc(NC(=O)CN3C(=O)CCC3=O)nc2c1 was read as hcDAF12 agonist -0.1, hgDAF-12 ag 2.1, DAX1 inh-1 0.6, DAX1 inh-2 5.1*, SMARCA2 act -4.5 and ssDAF-12 act -1.2.
COc1cccc(-n2c(CN3CCN(c4ccc(C)cc4)C(C)C3)nc3ccc([N+](=O)[O-])cc3c2=O)c1 (stereo not drawn) was read as hcDAF12 agonist 5.8*, hgDAF-12 ag 1.5, DAX1 inh-1 -0.7, DAX1 inh-2 -2.2, SMARCA2 act 1.0 and ssDAF-12 act 0.0.

Screening data deposited in PubChem BioAssay by The Scripps Research Institute Molecular Screening Center.
